Compound activity: PubChem, National Center for Advancing Translational Sciences (NCATS)
Tb PFK block – T. brucei PFK enzyme inhibition; O15648; T. brucei PFK, ADP-Glo luminescence; Potency, µM (highest dose often 57.5 µM), without a hit: at the top dose activity, negative = inhibition, most hits filed as inhibitors; 330,000 compounds, 0.17% hits;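 also: potency is read from the fitted curve at half-maximal effect; 0% = uninhibited 1x PFK enzyme wells and -100% = no-enzyme wells; nearly all actives have a fitted effect of over 60% in size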
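Activity is normalized to no-enzyme wells (full inhibition) and 1.25 nM enzyme wells (no inhibition). Reaction: 0.5 mM F6P, 0.1 mM ATP, 45 min RT, ADP-Glo luminescence; concentration-response curves fitted and classed by quality.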
CCT chaperon mod – cytosolic chaperonin activity modulation; AID 651819; activity change, % (concentration not given with the values), hits read low; 360,000 compounds, 0.3% hits; purified chaperonin ATPase assay, HTRF ADP detection, 30 min; in the data active = activity change below about -30%; also: % is scaled to controls: 0 for no effect and ±100 for the full control effect
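TRiC (40 or 20 nM final, by batch activity) in 30 mM Tris pH 7.4, 100 mM KCl, 5 mM MgCl2, 1 mM DTT was treated with compound at 76 uM single dose, then 10 uM ATP, 30 min at 37 °C. ADP was read by HTRF Transcreener.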
BCR signal inh – chronic active BCR signaling inhibition; ABC-DLBCL IkBa-CBG/CBR reporter, luminescence ratio, 4 h; Potency, µM (series often up to 46.1 µM), without a hit: at the top dose activity change, negative = inhibition, usual class: inhibitors; 340,000 compounds, 0.05% hits; AID 493014; active = well fitted inhibition curve with a large enough effect in the signal ratio, with a control signal flat, not every such curve was filed as active; inconclusive = small, poorly fitted or top-dose-only effect, or effect the other way, or a change in a side signal; the % refers to the signal ratio;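 also: potency is read from the fitted curve at half-maximal effect; plate controls were basal doxycycline-induced cells for no effect and cells given 10 µM MG132 for full effect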
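TMD8 human ABC-DLBCL cells with doxycycline-inducible IκBα–green luciferase fusion and unfused red luciferase, in 0.5% FBS medium; compounds up to 46 uM, 4 h at 37C. Green/red luminescence ratio, filter-overlap corrected, fitted to concentration-response curves.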
S-ASM inh – human S-ASM enzyme inhibition; placental ASM, HMU-PC fluorogenic substrate, 60 min; Potency, µM (titrated, usually from 57.5 µM), for inactives: at the top dose activity change, negative = inhibition, most hits filed as inhibitors; 340,000 compounds, 0.006% hits; AID 504937; also: potency is read from the fitted curve at half-maximal effect
Target sequence (P17405 47-631 limits assumed): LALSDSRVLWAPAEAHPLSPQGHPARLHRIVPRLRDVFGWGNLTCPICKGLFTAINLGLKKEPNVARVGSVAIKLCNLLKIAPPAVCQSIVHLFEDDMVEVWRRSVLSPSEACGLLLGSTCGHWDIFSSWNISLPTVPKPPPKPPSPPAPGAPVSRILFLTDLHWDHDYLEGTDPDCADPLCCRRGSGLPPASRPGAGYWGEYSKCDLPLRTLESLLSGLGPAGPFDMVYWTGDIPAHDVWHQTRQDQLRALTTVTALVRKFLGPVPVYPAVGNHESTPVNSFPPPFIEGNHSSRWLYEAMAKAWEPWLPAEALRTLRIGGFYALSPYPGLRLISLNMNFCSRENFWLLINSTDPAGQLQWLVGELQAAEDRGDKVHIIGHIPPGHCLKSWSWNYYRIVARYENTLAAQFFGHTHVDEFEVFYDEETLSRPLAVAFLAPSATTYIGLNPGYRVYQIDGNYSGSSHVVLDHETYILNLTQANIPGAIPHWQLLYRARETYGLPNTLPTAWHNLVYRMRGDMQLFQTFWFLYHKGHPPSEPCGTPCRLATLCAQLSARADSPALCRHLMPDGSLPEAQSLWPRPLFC
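Fluorogenic HMU-PC substrate (9 uM final) is turned over by placental ASM in 60 min at 37 C after a 10 min compound preincubation. Reaction ended by alkaline stop (pH 10), with fluorescence read at 386/447 nm.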
TCR activator – activates T cell receptor signaling; primary human leukocytes, anti-CD3, IL-2 HTRF, 48 h; AID 504894; Potency, µM (highest dose often 9.22 µM), inactives show at the top dose activation of IL-2 secretion, most hits filed as activators; 330,000 tested, under 10 active; also: % of control where 0% means no effect
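48 hr co-incubation of compounds, a-CD3 beads and primary human leukocytes; IL-2 quantified homogeneously by HTRF with anti-IL-2 K and d2 conjugates.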
An asterisk follows results filed as active; i = inactive; ? = inconclusive; nt = not tested or not shown; [ ] = remark or other dose. Sampled rows, rich in hits. Any-hit rate of the full collection: about 0.49%. Unless noted, calls follow the shape of the dose curve; as a rule, active = well fitted curve in the direction sought with a large enough effect; inconclusive = small, poorly fitted or top-dose-only effect, or another doubt; inactive = no such curve, though single readings can be large; an effect the other way counts as inactive or inconclusive.

SMILES	Tb PFK block	CCT chaperon mod	BCR signal inh	S-ASM inh	TCR activator
Cc1ccc(OCC(=O)N2CCN(C(=O)CCC3CCCC3)CC2)cc1	-1%	-76*	?	0%	3%
CCOc1ccc(CCNC(=O)c2cccc(N3CCCC3=O)c2)cc1OCC	3%	-1	?	2%	3%
Oc1c(C(c2ccc(F)cc2)N2CCCC2)sc2nc(-c3ccco3)nn12 (stereo unspecified)	nt	nt	-15%	nt	nt
Cc1ccc(/C(O)=C2\C(=O)C(=O)N(CCN(C)C)C2c2ccccc2F)cc1 (stereo unspecified)	0%	-2	6%	0%	3%
CC(C)OC(=O)c1c(NC(=O)c2cc3nc(-c4ccccc4)cc(C(F)(F)F)n3n2)sc2c1CCCC2	nt	nt	5%	nt	nt
O=C(Cn1c(=O)cnc2ccccc21)Nc1ccccc1N1CCOCC1	3%	3	-2%	0%	15%
CCOc1ccc(CN2C(=O)c3ccccc3Sc3ccc(C(=O)O)cc32)cc1	nt	nt	-14%	nt	nt
NC(=S)Nc1cc(Cl)ccc1Cl	0%	-4	-9%	2%	9%
Cc1cc(C)nc(N2CCCC(C(=O)NCCc3ccccc3F)C2)n1 (stereo unspecified)	-2%	0	0%	-1%	nt
CC(C)(C)c1ccc(NC(=O)c2ccccc2)c([N+](=O)[O-])c1	-12%	-41*	?	-1%	-3%
O=C(Nc1nc(-c2ccc3ccccc3c2)cs1)C1CCN(S(=O)(=O)c2cccs2)CC1	-2%	-51*	4%	-5%	10%[46.1 µM]
C/C(=N\Nc1ccc(Cl)c(C(=O)O)c1)c1ccc2c(c1)OCO2	19%	-55*	?	2%	-3%
Cn1c(=S)c2[nH]c(SCCN3CCCC3)nc2n(C)c1=O	-30%	0	11µM*	-1%	12%
Cc1ccc(S(=O)(=O)N2CCN(c3cc4c(cc3[N+](=O)[O-])n(C)c(=O)n4C)CC2)cc1	-7%	-54*	3%	?	nt
Cc1ccccc1S(=O)(=O)N1[C@@H](c2ccc(F)cc2)C(C(=O)O)=CC[C@H]1c1ccc(Cl)cc1	5%	-4	11%	2%	1%
O=C(CCC1CCCC1)N1CCN(C(=O)COc2ccccc2)CC1	-1%	0	-5%	-2%	1%
NC(=O)c1ccc(NC(=O)CSc2nnc(-c3cccnc3)n2Cc2ccco2)cc1	-9%	-73*	0%	i	2%
Cn1c2cc(B(O)O)sc2c2cnn(Cc3c(F)cccc3Cl)c(=O)c21	-7%	nt	?	nt	nt
CC(C)(C)OC(=O)Nc1ncnc2c1ncn2C1OC(CO)C2OC(C)(C)OC21 (stereo unspecified)	-1%	-1	-2%	5%	1%
Cc1nnc(SCC(=O)N2CCN(c3ccccc3F)CC2)n1C1CC1	-1%	-97*	?	0%	0%
C/C=C/c1ccc(OCCCCN2CCN(CC)CC2)c(OC)c1	-4%	-58*	-14%	2%	0%
CCc1ccc2nc(N3CCN(C)CC3)c(C#N)cc2c1	-4%	-49*	?	22%	-5%
COc1ccc(-c2cccc(C(=O)Nc3ccc(C)cc3)c2)cc1	1%	-1	-8%	-9%	-2%
Cc1ccc(C)c(NC(=S)N=Nc2c(O)n(C)c3ccc(S(=O)(=O)N4CCOCC4)cc23)c1	-8%	-1	?	-15%	-9%[46.1 µM]
O=S1c2ccccc2Oc2ccccc21	nt	-1	nt	5%	-1%
CC1CCCN(CCCNC(=O)c2nn(C)c3c2CS(=O)(=O)c2ccccc2-3)C1 (stereo unspecified)	0%	-76*	-2%	8%	-6%
COc1ccc(OC)c(NC(=O)CSc2nnc(C)n2Cc2ccccc2)c1	0%	-49*	3%	0%	1%
COc1cc(C(=O)NCC(=O)OCc2ccccc2Cl)cc(OC)c1OC	0%	-35*	-2%	0%	-20%
CN(C)S(=O)(=O)c1cccc(-n2sc3ccccc3c2=O)c1	13µM*	-2	?	3%	1%
O=C1C=C(NCc2ccc(Cl)cc2)CC(c2ccco2)C1 (stereo unspecified)	-8%	-1	6%	1%	-1%
